Assay results reported in PubChem BioAssay.
Active and inactive are the calls of the source. Unless noted, how the calls were made is not given here.

Key:
[1] = A549 cell viability effects, profiling panel, calcein-AM fluorescence, 48 h, basal (AID 1162); details: higher = more signal; further: test concentration not given here
[2] = adipocyte viability effects, profiling panel, cell-based, 3T3-L1 adipocytes, calcein-AM fluorescence, 48 h, basal (AID 1163); details: 3T3-L1 adipocytes viability, higher = more signal; further: test concentration not given here
[3] = HepG2 cell viability effects, profiling panel, calcein-AM fluorescence, 48 h, basal (AID 1164); details: higher = more signal; further: test concentration not given here
[4] = MM1S cell viability effects, profiling panel, calcein-AM fluorescence, 48 h, basal (AID 1165); details: higher = more signal;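 further: viability of MM1S multiple myeloma cells under basal unstimulated conditions; test concentration not given here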
[5] = basal RPMI8226 viability, no added stimulus, profiling panel, cell-based, calcein-AM fluorescence, 48 h, PK04 Diversity Set (AID 1166); details: RPMI8226 myeloma viability, higher = more signal;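 further: cells grown under basal conditions without added stimulus; test concentration not given here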
[6] = basal HepG2 mitochondrial membrane potential changes, profiling panel, cell-based, JC-1 fluorescence, 24 h, 100 nL compound (AID 1167); details: higher = more signal; further: test concentration not given here
[7] = basal 3T3-L1 adipocyte mitochondrial potential changes, profiling panel, cell-based, JC-1 fluorescence, 3T3-L1 adipocytes, 24 h, 100 nL compound (AID 1168); details: JC-1 mitochondrial fluorescence, higher = more signal, called active from +8 up or from −8 down; further: test concentration not given here
[8] = basal RPMI8226 mitochondrial membrane potential changes, profiling panel, cell-based, JC-1 fluorescence, 24 h, 100 nL compound (AID 1169); details: RPMI8226 myeloma, JC-1 mitochondrial potential fluorescence, higher = more signal; further: test concentration not given here
[9] = basal MM1S mitochondrial membrane potential changes, profiling panel, cell-based, JC-1 fluorescence, 24 h, 100 nL compound (AID 1170); details: higher = more signal; further: test concentration not given here
[10] = A549 lung cancer cell viability effects, profiling panel, resazurin fluorescence, 24 h, PK04 Diversity Set (AID 1171); details: higher = more signal, called active from +8 up or from −8 down; further: test concentration not given here
[11] = HepG2 liver cancer cell viability effects, profiling panel, resazurin fluorescence, 24 h, PK04 Diversity Set (AID 1172); details: higher = more signal; further: test concentration not given here
[12] = basal S. cerevisiae growth modulation, no modifier, primary screen, OD600, strain BY4716, 24 h, basal condition (AID 1173); details: OD600, 24 h, higher = more signal, called active from +8 up or from −8 down
[13] = MM1S myeloma cell viability, profiling panel, resazurin fluorescence, basal, 24 h, PK04 Diversity Set (AID 1174); details: higher = more signal, called active from +8 up or from −8 down;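 further: MM1S multiple myeloma cell line; test concentration not given here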
[14] = biological target: Dihydroorotate dehydrogenase (quinone), mitochondrial (Plasmodium falciparum (isolate 3D7)) (UniProt Q08210); test: PfDHODH enzyme inhibitors, primary screen, biochemical, C-terminal His tag, absorbance 600 nm (AID 1175); details: DCIP absorbance 600 nm, higher = more signal, called active from +8 up or from −8 down;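 further: recombinant parasite enzyme with a five histidine tag at its C terminus; test concentration not given here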
[15] = P. aeruginosa biofilm formation inhibitors, primary screen, strain PAO1, LB-PBS medium, absorbance 600 nm (AID 1176); further: test concentration not given here; details: P. aeruginosa PAO1 growth/biofilm, A600, 12 h; higher = more signal
[16] = S. cerevisiae RM11-1a growth modifiers, primary screen, strain RM11-1a, OD600, basal, 24 h (AID 1177); details: OD600, 24 h, higher = more signal, called active from +8 up or from −8 down;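 further: cultures grown under basal conditions with no added stressor; test concentration not given here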
[17] = E. coli acrAB mutant growth effects, primary screen, E. coli filamentation inducers, strain DRC39, OD650, 24 h (AID 1178); details: higher = more signal, called active from +8 up or from −8 down;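 further: growth measured as culture turbidity by optical density at 650 nm; test concentration not given here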
[18] = E. coli acrAB mutant growth effects, primary screen, E. coli filamentation inducers, strain DRC39, OD650, 48 h (AID 1179);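 further: screen aims at cell division blockers that make cells filament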; details: E. coli DRC39 delta-acrAB growth, higher = more signal, called active from +8 up or from −8 down
[19] = RPMI8226 myeloma cell viability, profiling panel, resazurin fluorescence, basal, 24 h, PK04 Diversity Set (AID 1180); details: higher = more signal;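 further: RPMI8826 multiple myeloma cell line at 5000 cells per well; test concentration not given here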
[20] = biological target: E3 ubiquitin-protein ligase XIAP (Homo sapiens) (UniProt P98170); test: XIAP binders, primary screen, biophysical, small-molecule microarray, fluorescence 635 nm (AID 1181); details: small-molecule microarray binding, higher = more signal;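 further: score merges 667 nm emission and signal to noise over triplicate slides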
E3 ubiquitin-protein ligase XIAP (Homo sapiens), sequence (P98170 whole entry, looked up): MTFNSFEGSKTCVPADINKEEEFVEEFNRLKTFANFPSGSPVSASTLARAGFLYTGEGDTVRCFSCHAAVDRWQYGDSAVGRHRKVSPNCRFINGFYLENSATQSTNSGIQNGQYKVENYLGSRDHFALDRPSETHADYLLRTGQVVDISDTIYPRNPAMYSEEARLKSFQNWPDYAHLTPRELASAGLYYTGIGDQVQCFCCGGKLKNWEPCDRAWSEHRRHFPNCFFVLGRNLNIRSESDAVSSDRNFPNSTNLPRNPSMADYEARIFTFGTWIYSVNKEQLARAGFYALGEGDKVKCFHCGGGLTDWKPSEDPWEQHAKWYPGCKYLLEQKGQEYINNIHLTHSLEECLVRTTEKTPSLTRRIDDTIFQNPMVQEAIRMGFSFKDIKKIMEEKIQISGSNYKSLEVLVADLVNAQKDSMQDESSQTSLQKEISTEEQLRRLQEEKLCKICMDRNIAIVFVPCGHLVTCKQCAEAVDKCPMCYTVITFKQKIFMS

Dihydroorotate dehydrogenase (quinone), mitochondrial (Plasmodium falciparum (isolate 3D7)), sequence (Q08210 whole entry, looked up): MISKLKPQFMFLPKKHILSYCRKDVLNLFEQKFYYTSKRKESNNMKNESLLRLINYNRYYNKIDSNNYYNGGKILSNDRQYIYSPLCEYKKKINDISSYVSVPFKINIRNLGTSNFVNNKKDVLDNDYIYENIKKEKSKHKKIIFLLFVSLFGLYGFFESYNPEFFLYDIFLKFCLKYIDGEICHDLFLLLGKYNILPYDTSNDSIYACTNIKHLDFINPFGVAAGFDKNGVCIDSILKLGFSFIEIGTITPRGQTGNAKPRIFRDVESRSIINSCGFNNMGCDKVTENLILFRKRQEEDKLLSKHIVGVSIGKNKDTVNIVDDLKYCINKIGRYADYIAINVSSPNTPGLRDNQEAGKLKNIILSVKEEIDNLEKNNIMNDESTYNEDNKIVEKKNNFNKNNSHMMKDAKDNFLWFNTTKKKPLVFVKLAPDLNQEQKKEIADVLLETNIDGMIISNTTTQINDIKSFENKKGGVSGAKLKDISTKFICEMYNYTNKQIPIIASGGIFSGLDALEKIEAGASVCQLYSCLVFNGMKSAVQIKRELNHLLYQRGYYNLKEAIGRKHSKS

Compound | z-score [1] | z-score [2] | z-score [3] | z-score [4] | z-score [5] | z-score [6] | z-score [7] | z-score [8] | z-score [9] | z-score [10] | z-score [11] | z-score [12] | z-score [13] | composite z-score [14] | z-score [15] | z-score [16] | z-score [17] | z-score [18] | z-score [19] | composite z-score [20]
CO[C@H]1O[C@H](CO)[C@@H](OC(=O)Nc2ccc(C(F)(F)F)cc2)[C@H](OC(=O)Nc2ccccc2)[C@@H]1OC(=O)Nc1ccccc1 | -0.902 | -0.133 | -1.28 | -2.72 | -2.84 | -0.901 | -1.47 (inactive) | -0.828 | 0.469 | -0.0537 (inactive) | -0.5 | -0.332 (inactive) | -1.34 (inactive) | -0.798 (inactive) | 0 (inactive) | 0.0212 (inactive) | 0.886 (inactive) | -0.053 (inactive) | -0.771 | 0.0468
Cc1ccc(S[C@]2(C(=O)NCC(F)(F)F)CC(=O)N(C3Cc4ccccc4C3)[C@@H]2c2ccc(CO)cc2I)cc1 | 0.833 | 0.236 | 0.506 | -2.1 | -3.02 | 0.194 | -0.131 (inactive) | 0.045 | -1.4 | 0.537 (inactive) | 0.788 | -3.18 (inactive) | -2.74 (inactive) | 0.427 (inactive) | 0.0898 (inactive) | -0.391 (inactive) | 0.715 (inactive) | 0.503 (inactive) | -1.32 | 0.0499
COC(=O)[C@@]1(Cc2ccc(OC)cc2)[C@H]2c3cc(C(=O)N4CCCC4)n(CCc4ccccn4)c3C[C@H]2CN1C(=O)c1ccccc1 | -0.991 | 1.13 | -0.946 | 0.0275 | -1.7 | 1.1 | -1.59 (inactive) | -0.161 | 0.00382 | -0.201 (inactive) | -0.608 | 1.17 (inactive) | -1.55 (inactive) | -0.362 (inactive) | 1.5 (inactive) | 0.664 (inactive) | -0.784 (inactive) | -0.912 (inactive) | -2.73 | 0.0976
CC(C)C(=C=CC[C@H](O)c1ccccc1OCCO)CCO | -0.417 | -1.06 | -0.07 | -0.256 | -1.56 | -0.926 | -0.318 (inactive) | -0.424 | -0.305 | -0.245 (inactive) | -0.457 | -1.39 (inactive) | -0.0976 (inactive) | -0.757 (inactive) | 1.17 (inactive) | 0.0589 (inactive) | -0.235 (inactive) | -0.153 (inactive) | 0.217 | -0.23
CC(c1ccccc1)C(O)C1C=CC2C(=O)N(Cc3ccccc3)C(=O)C2N1n1cnnc1 (stereo not given) | -0.313 | 0.0487 | -0.547 | -0.0399 | -0.751 | 0.203 | -0.884 (inactive) | -0.107 | -0.526 | -0.694 (inactive) | -0.69 | -6.59 (inactive) | -0.652 (inactive) | 0.381 (inactive) | 0.492 (inactive) | 0.263 (inactive) | -0.491 (inactive) | -2.39 (inactive) | -0.161 | 0.456
C=C(C(=O)CC[C@H](OC(=O)c1cccnc1)c1ccccc1OCCO)C(C)C | 0.219 | -0.602 | -0.967 | -2.21 | -1.69 | -1.45 | 0.31 (inactive) | -0.742 | -0.477 | 0.626 (inactive) | 0.3 | -0.993 (inactive) | -1.5 (inactive) | -0.429 (inactive) | 0.686 (inactive) | -0.237 (inactive) | 0.283 (inactive) | 0.237 (inactive) | -2.14 | -0.0994
C=C(CCCC)/C(=C/C[C@H](OC(C)=O)c1ccc(CO)o1)c1cc(C(=O)OC)ccc1OC | -0.0865 | 1.03 | -0.888 | -2.21 | -2.15 | -0.854 | -0.356 (inactive) | 0.292 | 0.6 | -0.684 (inactive) | -0.577 | -0.31 (inactive) | -0.871 (inactive) | -2.01 (inactive) | 0.0842 (inactive) | 0.0837 (inactive) | -0.729 (inactive) | -0.776 (inactive) | -0.641 | -0.322
C=CCC(OC(C)=O)[C@@H]1[C@@H](N(Cc2cc3ccccc3o2)C(=O)c2cccc3ccccc23)c2cc(OCCCO)ccc2N1C(=O)Cc1ccc2ccccc2c1 (stereo not given in full) | 0.206 | 0.753 | 0.381 | 0.791 | -1.08 | 2.07 | -0.858 (inactive) | 0.313 | -0.963 | -1.05 (inactive) | -0.902 | 0.272 (inactive) | -0.411 (inactive) | 0.449 (inactive) | -0.735 (inactive) | 0.481 (inactive) | -0.741 (inactive) | -0.973 (inactive) | -0.276 | -0.0703
